The values that follow come from PubChem BioAssay.

Calls of active or inactive are those of the source.

The subject of assay [1] is PRMT1 (protein arginine N-methyltransferase 1). The assay is described as follows: small molecules binding arginine methyltransferase PRMT1 – biochemical, small-molecule microarray, 635 nm fluorescence, primary screen (AID 1088).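 Note: binding of Prmt1 protein to compounds spotted on small-molecule microarray slides.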 Particulars: higher = more signal.
Assay [2] can be described thus: growth effects on S. cerevisiae YJM789 – YJM789 clinical isolate, OD600, 24 h, basal, primary screen (AID 1089).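 Note: growth of clinical yeast isolate S. cerevisiae YJM 789 seeded 1000 cells per well; test concentration not given here.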 As to conditions: higher = more signal, called active from +8 up or from −8 down.
Assay [3] is described as follows: S. pombe growth modifiers, basal conditions – strain 972, OD600, 24 h, no modulator, primary screen (AID 1090).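 Note: basal condition with compound alone and no growth modifier present; test concentration not given here.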 Particulars: S. pombe 972 growth, higher = more signal, called active from +8 up or from −8 down.
A short description of assay [4]: budding yeast growth modifiers under rapamycin – strain BY4716, OD600, 96 h, primary screen (AID 1091). Note: test concentration not given here. Particulars: S. cerevisiae BY4716 + rapamycin, higher = more signal, called active from +8 up or from −8 down.
Assay [5] addresses Torsin-1A-interacting protein 2 (Homo sapiens) (UniProt Q8NFQ8). The assay is described as follows: small molecules binding lysate-expressed LULL1 – cell lysate, human LULL1 lysate, 635/667 nm fluorescence, primary screen (AID 1092).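 Note: probe is lysate of COS7 cells overexpressing human LULL1; score merges per-feature 667 nm fluorescence with signal-to-noise.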 Particulars: small-molecule microarray, hLULL1 lysate binding, 635 nm fluorescence; higher = more signal.
Assay [6] is described as follows: optical density change of DRC41 E. coli – strain DRC41, OD650, 24 h, E. coli filamentation project, primary screen (AID 1093).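 Note: MC1000 strain lacking acrAB efflux and sulA so SOS filamentation is blocked; test concentration not given here.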 Particulars: E. coli DRC41 growth, higher = more signal, called active from +8 up or from −8 down.
The nature of assay [7]: probe aLefty2 binding to arrayed compounds – biochemical, biotinylated probe, 635/667 nm fluorescence, primary screen (AID 1094).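 Note: score merges spot fluorescence near 667 nm with spot signal-to-noise ratio.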 As to conditions: small-molecule microarray, higher = more signal.
For assay [8], the system named is Noggin (protein binding on small-molecule microarray). Briefly: small molecules binding Noggin protein – biochemical, 635/667 nm fluorescence, primary screen (AID 1095).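 Note: score merges 667 nm feature fluorescence with signal to noise over triplicate slides.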 Particulars: 635 nm fluorescence, higher = more signal.
Assay [9] concerns the target Neurogenic locus notch homolog protein 3 (Homo sapiens) (UniProt Q9UM47). The assay is described as follows: small molecules binding NOTCH3 protein – biochemical, 635/667 nm fluorescence, primary screen (AID 1096). Particulars: small-molecule microarray, 635 nm fluorescence, higher = more signal.
Assay [10] can be described thus: probe aEGFR binding to arrayed compounds – biochemical, biotinylated probe, 635/667 nm fluorescence, primary screen (AID 1097).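 Note: probe is a biotinylated anti-EGFR antibody binding compounds printed on slides; score combines fluorescence near 667 nm and signal to noise of each spot.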 As to conditions: small-molecule microarray, higher = more signal.

Neurogenic locus notch homolog protein 3 (Homo sapiens), sequence (Q9UM47 whole entry, looked up): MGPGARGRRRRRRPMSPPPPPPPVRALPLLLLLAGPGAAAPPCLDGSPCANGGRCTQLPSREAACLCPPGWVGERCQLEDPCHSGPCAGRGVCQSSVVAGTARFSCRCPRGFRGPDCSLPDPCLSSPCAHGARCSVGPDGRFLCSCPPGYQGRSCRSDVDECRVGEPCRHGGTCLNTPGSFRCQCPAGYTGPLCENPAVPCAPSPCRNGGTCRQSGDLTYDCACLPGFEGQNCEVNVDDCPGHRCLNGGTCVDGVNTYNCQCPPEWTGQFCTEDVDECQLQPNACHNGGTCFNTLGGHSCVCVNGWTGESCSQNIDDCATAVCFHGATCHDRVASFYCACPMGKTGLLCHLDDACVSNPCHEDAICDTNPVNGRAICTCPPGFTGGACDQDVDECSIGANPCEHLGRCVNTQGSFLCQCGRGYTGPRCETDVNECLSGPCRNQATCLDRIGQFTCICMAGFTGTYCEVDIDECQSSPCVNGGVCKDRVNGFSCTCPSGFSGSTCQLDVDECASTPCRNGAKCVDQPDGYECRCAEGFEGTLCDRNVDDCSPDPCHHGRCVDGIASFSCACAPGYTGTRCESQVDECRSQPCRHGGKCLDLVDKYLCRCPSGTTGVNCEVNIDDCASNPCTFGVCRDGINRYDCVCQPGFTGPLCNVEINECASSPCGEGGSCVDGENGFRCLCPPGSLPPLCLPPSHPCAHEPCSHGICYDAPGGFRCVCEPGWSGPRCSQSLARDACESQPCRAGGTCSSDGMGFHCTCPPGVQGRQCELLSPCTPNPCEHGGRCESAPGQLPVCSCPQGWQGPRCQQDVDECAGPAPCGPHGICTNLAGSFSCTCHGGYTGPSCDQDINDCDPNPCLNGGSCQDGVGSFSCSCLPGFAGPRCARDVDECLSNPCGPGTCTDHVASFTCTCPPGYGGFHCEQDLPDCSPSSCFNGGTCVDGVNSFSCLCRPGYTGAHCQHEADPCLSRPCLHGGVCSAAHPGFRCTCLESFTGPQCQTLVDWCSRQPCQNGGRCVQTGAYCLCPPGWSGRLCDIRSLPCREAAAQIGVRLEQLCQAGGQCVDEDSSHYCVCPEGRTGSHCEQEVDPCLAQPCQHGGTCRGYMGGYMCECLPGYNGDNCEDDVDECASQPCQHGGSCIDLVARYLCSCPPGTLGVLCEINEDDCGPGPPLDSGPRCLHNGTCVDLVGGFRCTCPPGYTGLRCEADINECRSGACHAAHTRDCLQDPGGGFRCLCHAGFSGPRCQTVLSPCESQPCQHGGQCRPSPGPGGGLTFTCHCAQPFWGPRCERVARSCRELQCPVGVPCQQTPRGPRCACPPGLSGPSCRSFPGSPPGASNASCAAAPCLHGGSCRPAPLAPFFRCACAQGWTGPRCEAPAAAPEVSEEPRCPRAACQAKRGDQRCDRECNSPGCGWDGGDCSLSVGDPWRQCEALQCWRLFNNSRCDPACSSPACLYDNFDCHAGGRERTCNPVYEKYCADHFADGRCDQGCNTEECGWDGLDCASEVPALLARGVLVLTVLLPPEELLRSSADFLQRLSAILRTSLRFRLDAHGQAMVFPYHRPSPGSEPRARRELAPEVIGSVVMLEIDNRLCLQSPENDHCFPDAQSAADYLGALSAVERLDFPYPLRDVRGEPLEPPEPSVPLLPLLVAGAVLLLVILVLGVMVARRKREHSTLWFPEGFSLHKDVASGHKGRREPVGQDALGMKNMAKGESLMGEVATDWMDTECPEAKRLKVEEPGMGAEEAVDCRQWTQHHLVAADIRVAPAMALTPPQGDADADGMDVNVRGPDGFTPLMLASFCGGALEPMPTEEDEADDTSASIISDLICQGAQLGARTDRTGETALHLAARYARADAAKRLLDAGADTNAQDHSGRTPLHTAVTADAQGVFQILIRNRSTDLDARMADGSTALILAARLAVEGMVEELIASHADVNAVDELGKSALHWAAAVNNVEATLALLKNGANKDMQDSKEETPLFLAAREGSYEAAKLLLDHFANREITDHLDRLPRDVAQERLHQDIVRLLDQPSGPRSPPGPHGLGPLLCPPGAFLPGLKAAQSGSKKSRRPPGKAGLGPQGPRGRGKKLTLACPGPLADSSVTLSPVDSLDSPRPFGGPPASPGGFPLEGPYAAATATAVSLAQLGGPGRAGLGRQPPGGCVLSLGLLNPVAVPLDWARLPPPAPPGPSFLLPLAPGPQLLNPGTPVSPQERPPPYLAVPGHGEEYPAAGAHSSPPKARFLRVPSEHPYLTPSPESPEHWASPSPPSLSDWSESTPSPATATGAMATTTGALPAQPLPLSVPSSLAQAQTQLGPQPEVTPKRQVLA
Torsin-1A-interacting protein 2 (Homo sapiens), sequence (Q8NFQ8 whole entry, looked up): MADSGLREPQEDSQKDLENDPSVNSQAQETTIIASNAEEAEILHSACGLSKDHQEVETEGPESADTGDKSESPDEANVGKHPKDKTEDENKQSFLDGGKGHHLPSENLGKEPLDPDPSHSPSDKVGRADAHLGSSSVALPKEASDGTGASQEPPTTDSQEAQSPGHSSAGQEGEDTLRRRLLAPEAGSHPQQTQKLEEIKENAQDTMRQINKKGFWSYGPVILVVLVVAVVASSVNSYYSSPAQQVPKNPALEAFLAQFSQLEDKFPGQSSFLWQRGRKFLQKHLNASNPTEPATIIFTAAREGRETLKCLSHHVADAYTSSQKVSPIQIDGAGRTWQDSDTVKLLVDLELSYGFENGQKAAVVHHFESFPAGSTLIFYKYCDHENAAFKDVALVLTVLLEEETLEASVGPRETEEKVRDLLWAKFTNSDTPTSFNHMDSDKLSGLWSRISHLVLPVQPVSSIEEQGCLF

On to `C=CCNC(=O)[C@@H]1[C@H]2C(=O)O[C@H](c3ccccc3)[C@H](c3ccccc3)N2[C@H](c2ccccc2OCCO)[C@@]12C(=O)N(C(=O)OCCOC)c1ccc(C#CCNC(N)=O)cc12`, for which the composite z-score is 1.46 in assay [1]; 2.85 in [5]; 0.0395 in assay [7]; 0.61 in assay [8]; 1.12 in assay [9]; 0.0149 in assay [10]. Moreover, the z-score was 1.11 (inactive) in [2], 0.731 (inactive) in assay [3], 2.72 (inactive) in assay [4] and -0.395 (inactive) in [6].

Turning to `CC(C)C[C@@H]1NC(=O)[C@H]2C[C@@H](C(=O)NCCCCCCN)[C@@H](c3ccc(O)cc3)N2C1=O`, the composite z-score came to 1.17 in assay [1]; 2.32 in [5]; 0.679 in assay [7]; 0.696 in assay [8]; 0.529 in assay [9]; 0.125 in [10]. Also, the z-score was -0.582 (inactive) in assay [2], -0.464 (inactive) in [3], -0.283 (inactive) in [4] and -0.11 (inactive) in assay [6].

For `COCCOC(=O)N1C(=O)[C@@]2(c3cc(C#Cc4ccc(OC)cc4)ccc31)[C@H](C(=O)N1CCCCCCC1)[C@H]1C(=O)O[C@H](c3ccccc3)[C@H](c3ccccc3)N1[C@@H]2c1ccc(OCCO)cc1`, the composite z-score in assay [1] worked out at 1.55; in assay [5], 2.29; in [7], 1.59; in [8] it was 2.1; in assay [9] it was 1.01; in assay [10], 0.4. In addition, the z-score in assay [2] is -0.821 (inactive); in [3], 0.0405 (inactive); in assay [4], 3.27 (inactive); in assay [6], 2.36 (inactive).

For the molecule `C=CC[C@@]1(C(=O)NCc2ccccc2)N=C(c2ccc(OCCCO)cc2)O[C@@H]1c1ccccc1N=[N+]=[N-]`, the composite z-score in assay [1] was 1.54; in assay [5] it was 3.55; in assay [7] it was 0.252; in [8] it was 0.8; in [9], 1.09; in assay [10] it was 0.006. The z-score in assay [2] is 0.158 (inactive); in [3] it was 0.178 (inactive); in [4], 2.21 (inactive); in assay [6] it was 0.266 (inactive).

`COC(=O)[C@@]1(Cc2ccc(OC)cc2)[C@H]2c3cc(C(=O)N4CCCC4)n(Cc4ccc(OC)c(OC)c4)c3C[C@H]2CN1C(=O)c1ccccc1`: the composite z-score in assay [1] was determined as 0.929; in assay [5], 3.36; in assay [7], 1.2; in assay [8], 0.793; in [9], 1.11; in assay [10], 0.889. Further, the z-score in [2] was -0.515 (inactive); in assay [3], 0.835 (inactive); in assay [4] it was 1.18 (inactive); in assay [6] it was -0.148 (inactive).

Consider `CN1C(=O)C2C=CC(C(O)c3cccs3)N(Nc3ccccc3)C2C1=O` (stereo not given), for which the composite z-score in assay [1] was 0.881; in assay [5], 3.24; in assay [7], 0.139; in assay [8], 0.395; in assay [9], 0.826; in assay [10] it was -0.0111. Further, the z-score in assay [2] was 0.442 (inactive); in assay [3] it was 0.917 (inactive); in assay [4], 0.662 (inactive); in assay [6], -1.32 (inactive).

Turning to `COc1ccc(C(O)C2C=CC3C(=O)N(C)C(=O)C3N2N2CCCCC2)c2ccccc12` (stereo not given), the composite z-score in [1] was 1.42; in [5], 3.01; in assay [7], 0.168; in [8] it was 0.303; in [9] it was 1.11; in assay [10] it was 0.095. For the same molecule, the z-score in [2] is -0.079 (inactive); in assay [3] it was 1.16 (inactive); in assay [4], 0.631 (inactive); in assay [6], -1.22 (inactive).

For the molecule `O=C1NCC(=O)N2[C@@H]1C[C@@H](C(=O)O)[C@H]2c1cccc(OCCO)c1`, the composite z-score was 1.54 in assay [1]; 4.93 in [5]; 1.81 in assay [7]; 2.31 in [8]; 1.03 in assay [9]; 1.41 in assay [10]. For the same molecule, the z-score in assay [2] is -0.215 (inactive); in assay [3], -14.2 (active); in assay [4], 0.273 (inactive); in [6] it was 0.0664 (inactive).

In the case of `CC(C)N1C(=O)[C@@]2(Cc3ccccc31)c1ccccc1C(=O)N(C1CCCCC1)[C@H]2c1ccc(CO)cc1`, the composite z-score was 1.56 in assay [1]; 2.01 in [5]; -0.132 in assay [7]; 0.79 in assay [8]; 0.79 in assay [9]; 0.0117 in assay [10]. Besides, the z-score was -0.0915 (inactive) in [2], -0.34 (inactive) in assay [3], -2.58 (inactive) in assay [4] and -1.61 (inactive) in [6].

On to `COCC(=C=CC[C@@H](O)c1ccccc1OCCO)C[C@@H](O)c1cc(Cl)cc(Cl)c1O`, for which the composite z-score in assay [1] was 1.53; in assay [5], 2.13; in [7], -0.053; in assay [8] it was 1.42; in assay [9], 1.07; in [10], -0.0353. In addition, the z-score is 0.157 (inactive) in assay [2], -0.563 (inactive) in [3], 0.0403 (inactive) in assay [4] and 0.0142 (inactive) in [6].

Turning to `COc1ccc(CCNC(=O)[C@@]2(Sc3ccc(C)cc3)CC(=O)N(C3CCCCC3)[C@@H]2c2ccc(CO)cc2I)cc1`, the composite z-score in assay [1] is 1.42; in assay [5] it was 2.71; in [7], -0.0823; in [8], 0.53; in assay [9], 1.1; in assay [10] it was 0.0414. In addition, the z-score is -1.11 (inactive) in [2], 0.0408 (inactive) in assay [3], 0.766 (inactive) in assay [4] and -0.0209 (inactive) in assay [6].

Consider `COCCCNC(=O)C1N=C(c2ccc(OCCCO)cc2)N(c2ccccc2)O1` (stereo not given), for which the composite z-score in assay [1] was 1.39; in assay [5], 1.94; in assay [7], -0.0553; in assay [8], 1.08; in assay [9] it was 0.911; in assay [10] it was -0.0549. For the same molecule, the z-score in assay [2] was 0.0302 (inactive); in [3], 0.42 (inactive); in [4] it was -0.779 (inactive); in [6] it was 0.919 (inactive).

`C=CC[C@]1(C(=O)N2CCCCC2)N=C(c2ccc(OCCCO)cc2)O[C@H]1c1ccccc1`: the composite z-score in assay [1] amounted to 1.58; in [5], 3.21; in assay [7], 0.495; in [8], 1.06; in assay [9], 0.369; in [10], 0.35. Further, the z-score in [2] is -1.97 (inactive); in assay [3], -5.54 (inactive); in assay [4], -2.04 (inactive); in [6], 1.14 (inactive).

For the molecule `CCc1oc(CC[C@@H](CO)NC(=O)NCCn2cc(C3(O)CCCCC3)nn2)c(C(=O)OC)c1C(=O)OC`, the composite z-score was 1.32 in assay [1]; 0.775 in assay [5]; -0.0615 in [7]; 1.39 in assay [8]; 0.939 in [9]; 0.0473 in assay [10]. Besides, the z-score in assay [2] is 0.458 (inactive); in [3], -0.173 (inactive); in assay [4], -0.874 (inactive); in assay [6] it was -1.2 (inactive).
